Source: PubChem BioAssay AID602399 (Sanford-Burnham Center for Chemical Genomics, 2012)
“And” between values parts separate entries of the source, which are not always exact repeats. Equal values may be shown once. About 2,800 (0.78%) of roughly 360,000 compounds were called active. Rule as the data show it: active = inhibition above about 26%; inactive = the rest. This excerpt belongs to a sample that is enriched for actives. Some structures have more than one record in an assay (separate samples or runs), and their calls can disagree.

The compounds below were run on Nicotinate-nucleotide adenylyltransferase NadD (Staphylococcus aureus N315) (assay: inhibitors of S. aureus NadD, primary screen, biochemical, colorimetric, uHTS (AID 602399)). Settings: purified NadD enzyme, colorimetric absorbance read-out; at 20 µM; stronger effect = higher value.

inhibition, inactive:
Cc1cc(C)nc(Nc2n[nH]c(-c3ccccc3N)n2)n1 -2.89%
CC(=O)N1CCc2ccc(N)cc21 -3.06%
O=c1oc(-c2ccccc2NS(=O)(=O)c2ccc(Cl)cc2)nc2ccccc12 10.9%
CCOc1ccc(C(=O)Nc2cccc(SC)c2)cc1 -7.85%
Cc1c(C(=O)N(C)CCc2cnn(C)c2)oc2c(F)cccc12 -0.376%
Cc1cc(Cl)ccc1NNC(=O)c1snnc1C 1.86%
COc1ccc(NS(=O)(=O)c2cc(NC(=O)COc3ccccc3F)ccc2OC)cc1 -11.4%
CCOc1ccc2nc(C(=O)N3CCCC(C)C3)sc2c1 (stereo not drawn) -8.67%
CC1=NN(c2cccc(Cl)c2)C(=O)C12CC(C)=C(C)CS2 (stereo not drawn) -3.46%
CC(=O)NC1(c2cccc(F)c2)CCN(CC(=O)NC(C)C)CC1 -2.5%
CCOC(=O)c1sc(=NC(=O)c2ccc(Br)cc2)n(C)c1C -0.0934%
COC(=O)c1ccc(S(=O)(=O)N(CCO)Cc2ccccc2)n1C -0.726%
O=Cc1cn(-c2ccccc2)nc1-c1ccccn1 -0.605%
CCC(=O)Nc1ccc2c(c1)nc(CCN1CCN(c3ccccn3)CC1)n2C -0.459%
Cc1noc(NS(=O)(=O)c2ccc(NC(=O)c3oc4ccc(F)cc4c3C)cc2)c1C 0%
Cc1ccc2sc(NNC(=O)c3ccc4c(c3)OCCO4)nc2c1C 11.1%
O=C(CNS(=O)(=O)c1ccc(Br)s1)N1CCN(C(=O)c2ccco2)CC1 -0.302%
Cc1ccccc1OCC(=O)N(Cc1cccc(F)c1)C1CCS(=O)(=O)C1 (stereo not drawn) -3.33%
CC(C)(C)c1cc(P(=O)(c2ccccc2)c2ccccc2)ccc1O -3.61%
COc1ccccc1-n1c(SCC(=O)O)nc2sc3c(c2c1=O)CCC3 -6.38%
COc1ccc(Cc2nnc(SCC(=O)N(c3ccccc3)C(C)C)n(N)c2=O)cc1 -0.371%
CC(C)c1c(C(=O)N/N=C/c2ccccc2C(=O)O)nnn1-c1nonc1N -2.34%
O=C(CC(NS(=O)(=O)c1ccc(Cl)cc1)c1ccco1)NC1CCCC1 (stereo not drawn) 1.19%
CON(C)S(=O)(=O)c1ccc2c(c1)NC(=O)C1CCCN21 (stereo not drawn) 10.3%
O=C(C[C@H]1C/C=C\C[C@@H](NC(=O)OCC2c3ccccc3-c3ccccc32)C(=O)O[C@@H](c2ccccc2)CNC1=O)N[C@H](CO)Cc1ccccc1 10.3%
CC1=C(C)CC2C(=O)N(c3cccc4ccccc34)C(=O)C2C1 (stereo not drawn) -0.224%
COc1cccc(C(=O)NC(=O)Nc2nc(C)cc(C(F)(F)F)n2)c1 1.69%
O=C(COc1ccc([N+](=O)[O-])cc1)Nc1cccc(C(=O)Nc2ccccc2C(=O)O)c1 -2.45%
O=C(CCC(=O)N1CCCC1)Nc1ccc([N+](=O)[O-])cc1 -6.64%
CC1(C)C(C=C(Cl)Cl)C1C(=O)NC(O)C(=O)c1ccccc1 (stereo not drawn) -1.25%
CCNC(=O)Nc1ccc(S(=O)(=O)Nc2cnc(C)nc2C)cc1 4.03%
COc1ccc(S(=O)(=O)NCc2cccnc2)cc1NC(=O)c1ccc(C)cc1 -1.72%
NNC(=O)c1ccc(COCC(F)(F)C(F)F)cc1 0.345%
COc1ccc(-c2ccc(CN3C(C(C)C)C(=O)N(Cc4cn(CC5CCCCC5)nn4)CCS3(=O)=O)cc2)cn1 (stereo not drawn) 4.8%
Cc1ccc(S(=O)(=O)c2cc3c(=O)n4cccc(C)c4nc3n(CCc3ccccc3)c2=N)cc1C -1.62%
COc1ccc(C(=O)OCC(=O)c2ccc(C)c(S(=O)(=O)N3CCOCC3)c2)cc1OC -14%
Cc1noc(/C=C/c2ccco2)c1S(=O)(=O)N1CCC(C(=O)Nc2ccc(Cl)cn2)CC1 16.8%
COc1ccc(/C=C/C(=O)c2c(O)cc(OC)cc2OC)cc1 -0.858%
Cc1ccc(C(=O)N/C(=C\c2cn(C)c3ccccc23)C(=O)N2CCN(C)CC2)cc1 -3.04%
Nc1nc2c(ncn2[C@@H]2O[C@H](CNS(=O)(=O)N3CCc4ccccc4C3)[C@@H](O)[C@H]2O)c(=O)[nH]1 1.88%
Cc1[nH]c2ccccc2c1SCC(=O)Nc1nccs1 -2.1%
CCCNC(=O)C1CC(=O)N(c2ccc(OCc3ccccc3)cc2)C1 (stereo not drawn) 0.155%
CCOC(=O)C1Sc2[nH]c(=O)sc2C(c2ccc(Cl)cc2)C1C(=O)OCC (stereo not drawn) 13.4%
Cc1ccc(-c2ccc(/C=C(\C#N)C(N)=S)o2)c([N+](=O)[O-])c1 -3.57%
CN1CC(=O)N=C1N -3.38% and -0.141%
COc1cccc(CN(C)C(=O)CC[C@H]2O[C@@H](n3cnc4c(NC(=O)c5ccccc5)ncnc43)[C@H](O)[C@@H]2O)c1 -1.41%
COc1ccc(Cl)cc1C=CC=NNC(=O)c1ccncc1 9.06%
Cn1c(=O)[nH]c(=O)c2c1nc(CN1CCN(c3ccccc3F)CC1)n2CCc1ccccc1 0.696%
CC(C)(C)c1ccc(C(=O)N2CCC(C(=O)N3CCCCC3)CC2)cc1 -0.861%
C/C(=N\NC(=O)OC(C)(C)C)c1ccc[nH]1 -6.93%
COc1cccc(/C=C/C(=O)Nc2ccc3c(c2)OCCO3)c1 -5.58%
COc1ccc(-c2nc3cc(C)ccn3c2NC2CCCCC2)cc1SC1CCCCC1 17% and 21%
Cn1c(N)c(C(=O)COC(=O)c2cccc(S(=O)(=O)N3CCOCC3)c2)c(=O)n(C)c1=O -4.47%
CC1CN(S(=O)(=O)c2ccc(C(=O)NN3CCN(C)CC3)cc2)CC(C)O1 (stereo not drawn) -3.52%
CCOCCCNC(=O)Cc1cc(=O)[nH]c(=O)[nH]1 4.88%
COc1ccc(C(=O)N2CCCCC2c2cc(C(=O)Nc3ccc(F)c(Cl)c3)no2)cc1 (stereo not drawn) 2.01%
Cc1cc(C(=O)OC(C)C(=O)NC2CCCCC2C)c(C)o1 (stereo not drawn) -0.327%
O=C(c1ccc(CS(=O)(=O)c2ccccc2)o1)N1CCN(c2ccccc2)CC1 1.5%
Cc1[nH]c(N)nc(=S)c1CCCNc1ccccc1 4.24%
COc1cc(/C=C2\C(=N)N3N=C(CC(=O)N4CCOCC4)SC3=NC2=O)cc(OC)c1OC -3.62%
CC12CN(Cc3ccccc3)CC(C)(CN(Cc3ccccc3)C1)C2=NO -2.69%
CC(Oc1cccc(Cl)c1)C(=O)NC1CC(C)(C)NC(C)(C)C1 (stereo not drawn) -1.75%
Cc1nc(N2CCC(C)CC2)c2c(C)c(C(=O)Nc3cc(F)ccc3C)sc2n1 7.17%
CCC(C)N(C(=O)COC(=O)C1C(C(=O)OC)=C(C)NC(C)=C1C(=O)OC)C1CCS(=O)(=O)C1 (stereo not drawn) 1.18%
COc1cc(C)c(C(C)C)cc1S(=O)(=O)n1ccnc1 -1.45%
Cc1ccc(NC2CCCN(C(=O)CCC3(C)CC3)C2)cc1C (stereo not drawn) -4.9%
CCCCCOC(=O)C1=C(C)Nc2nnnn2C1c1ccc(OC)c(OC)c1OC (stereo not drawn) -2.88%
Cc1ccc(-c2csc(N3CCN(c4cc5c(cc4Cl)nc(-c4ccncc4)n5CCOCCO)CC3)n2)cc1 -0.493%
CCOC(=O)C1=CCC(c2ccc(F)cc2)N(S(=O)(=O)c2ccc(C)cc2)C1 (stereo not drawn) -6.49%
CCCc1c(C(=O)Nc2ccc(F)cc2)cnn1-c1ccccc1 -0.321%
O=C(NC(=O)N1CCSCC1)c1c(Cl)cccc1Cl 17.8%

inhibition, 33.8% (active) and 14.3% (inactive):
COc1ccc(-c2nc3cnccn3c2NC2CCCCC2)cc1-c1cccc(Cl)c1

inhibition, active:
CS(=O)(=O)c1ccc2c(c1)SC1=NC(=O)/C(=C/c3ccco3)C(=N)N12 35%
COc1ccc(NS(=O)(=O)c2ccc(NC(=S)NC(=O)/C=C/c3ccc(C)cc3)cc2)nn1 52.5%
Cc1ccc2nc(/C(C#N)=C\c3ccc(OC(=O)c4cccs4)cc3)[nH]c2c1 40.4%
Cc1ccc(-c2nc(-c3cccnc3)sc2CC(=O)Nc2ccc(C)c(Cl)c2)cc1 30.9%
CCCn1c(C)cc(-c2csc(NC(=O)CCc3nc4ccccc4c(=O)[nH]3)n2)c1C 47.6%
Nc1ccc2nc3c(=O)[nH]c(=S)[nH]c3nc2c1 70.1%
Cc1ccc(N=C2NC(=O)/C(=C/C=C/c3ccco3)S2)cc1C 37.2%
CCOc1cc(/C=C2/N=C(c3ccc(C(C)(C)C)cc3)OC2=O)cc(Cl)c1OS(C)(=O)=O 71.7%
Clc1ccc(C2=CSC3=Nc4cccc5cccc(c45)N23)cc1 46.9%
COc1ccc(NS(=O)(=O)c2cc(NC(=O)CC(=O)c3ccc([N+](=O)[O-])cc3)ccc2C)cc1 44.2%
CCOc1ccc2nc(/N=C/c3nc(-c4ccccc4)oc3O)sc2c1 37%
O=C(O)c1ccc(COCC(F)(F)F)cc1 57.7%
S=c1[nH]nc(-c2cccs2)n1/N=C/c1cn(-c2ccccc2)nc1-c1ccc(Cl)cc1 32.6%
Cc1ccc(-c2nn(-c3ccccc3)cc2/C=C2\SC(=S)N(CCCCCC(=O)O)C2=O)o1 34.1%
O=C1/C(=C/c2coc3ccc(O)cc3c2=O)SC(=S)N1c1ccccc1 44.8%
C#Cc1cc(N2CCN(C(=O)c3ccoc3)CC2)n2nc(-c3cccc(Cl)c3)cc2n1 35.4%
